A1 inhib: A1 inhibition; MEF A1-2A-BIM cells, caspase-Glo luminescence, 3 h; percent of clofoctol signal, DMSO as zero; caspase activation, % (test concentration not listed); 0.51% of 21,000 active;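 active = most replicate scores above 10, or exactly half above 10 with mean activity above 10; inconclusive = mean activity below 10 while half the replicates exceed 10; inactive = most replicate scores below 10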;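 note: effector caspase 3 and 7 activity cleaving a DEVD luciferin substrate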
BJeLR viability: compounds reducing viability of BJeLR cells; viability loss activity score, % (test concentration not listed); 0.64% of 30,000 active; BJeLR fibroblasts viability, CellTiterGlo ATP luminescence, 48 h; HRASV12, hTERT and SV40 LT/ST transformed; AID 2275; in the data active = viability loss activity score above about 50%; inconclusive = no clear call, values can overlap the other calls; inactive = below about 35%;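 note: higher score means fewer live cells and less ATP luminescence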
Active calls of the source: *; ? = inconclusive; · = no result shown. Hits are enriched below; roughly 0.86% of the tested compounds scored in any of these assays.

SMILES | A1 inhib | BJeLR viability
CCN(c1ccccc1)S(=O)(=O)c1cccs1 | · | -7
CCC1CN2CCc3cc(OC)c(OC)cc3[C@@H]2C[C@@H]1C[C@H]1NCCc2cc(OC)c(OC)cc21 (some centres undefined) | 17* | 86*
CC1CCCC[C@H]2C(=O)C=C[C@H](O)[C@@H]2CC(=O)O1 (some centres undefined) | 0 | 62*
CC(C)CCN1NC(C)(C)NC1=S | · | 0
CCN(CC)c1ccc(/C=C2\CCc3ccccc3C2=O)cc1 | · | 41
CCC(Sc1nc2cc3c(cc2c(=O)n1Cc1ccco1)OCO3)C(=O)Nc1ccccc1OC (centres undefined) | -1 | 7
CCOc1ccc2nc(N3CCCCC3)sc2c1 | · | 14
COC(=O)c1nnn(CC(=O)Nc2ccc(OC)cc2)c1N | · | -8
CCc1ccc(OCCCn2cc(/C=C3/C(=N)N4C=CSC4=NC3=O)c3ccccc32)cc1 | 0 | 13
Oc1ccc(/C=N/c2nccs2)cc1 | 0 | -1
Cc1cc(C)cc(NC(=O)c2cc3ccccc3o2)c1 | -4 | 4
Cn1c(SCc2ccc(F)cc2)nc2ccc(C(=O)NCCc3ccc(Cl)cc3)cc21 | 0 | 0
COc1cc([C@@H]2c3cc4c(cc3[C@@H](O[C@@H]3O[C@@H]5CO[C@@H](C)O[C@H]5[C@H](O)[C@H]3O)[C@H]3COC(=O)[C@H]23)OCO4)cc(OC)c1O | 0 | 15
COc1cccc(NC(=O)Cn2ncc3c4ccccc4n(Cc4ccccc4)c3c2=O)c1 | 17* | 3
COc1cccc(NC(=O)Cn2c(=O)c3cccn3c3ccccc32)c1 | 0 | -1
CC(C)CCNC(=O)c1cn(C)c2ccc(S(=O)(=O)N3CCC(C)CC3)cc2c1=O | · | 2
CCC1=Nc2cc(C(=O)N3CCc4ccccc4C3)ccc2Sc2ccccc21 | · | -3
C[C@@H]1O[C@@H](O[C@H]2[C@H](O)[C@@H](O)[C@H](OC[C@H]3O[C@@H](OC(=O)[C@]45CCC(C)(C)CC4C4=CCC6[C@@]7(C)CC[C@H](O)C(C)(C)C7CC[C@@]6(C)[C@]4(C)CC5)[C@H](O)[C@@H](O)[C@@H]3O)O[C@@H]2CO)[C@H](O)[C@H](O)[C@H]1O (some centres undefined) | 1 | 125*
COc1cc(NC(=O)COc2cc(C)c(Cl)c(C)c2)ccc1NC(=O)c1cc2ccccc2o1 | 17* | 7
COc1ccc(-c2c(C)nn3c(N)c(-c4ccccc4)cnc23)cc1 | -1 | 3
Cn1cnc([N+](=O)[O-])c1Sc1ncnc2nc[nH]c12 | -1 | 88*
CC1CC[C@@]2(OC1)O[C@H]1CC3C4CC=C5C[C@@H](O[C@@H]6O[C@H](CO)[C@@H](O[C@@H]7O[C@@H](C)[C@H](O)[C@@H](O)[C@H]7O)[C@H](O)[C@H]6O[C@@H]6O[C@@H](C)[C@H](O)[C@@H](O)[C@H]6O)CC[C@]5(C)C4CC[C@]3(C)[C@@]1(O)[C@@H]2C (some centres undefined) | -3 | 92*
NC(=O)CCN1C(=O)c2ccccc2C1=O | 1 | 1
CC1(C)C(=O)C=C[C@@]2(C)C1C=C[C@]1(C)C2CC[C@@]2(C)[C@H](c3ccoc3)OC(=O)C3OC321 (some centres undefined) | 1 | 12
N#CC(C#N)=C(Nc1ccccc1Cl)SCc1cccc(F)c1 | -1 | 24
SMILES | A1 inhib | BJeLR viability
CCOC(=O)c1cnc2c(C)cc(Cl)cc2c1NCc1ccccc1 | · | -6
COc1ccc(/C=C2\C(=O)C3(C)CCC2C3(C)C)cc1 (centres undefined) | 1 | -3
CC1(C)CC[C@]2(C(=O)OC3OC(CO)C(O)C(O)C3O)CC[C@]3(C)C(=CCC4[C@@]5(C)CC[C@H](OC6OC(C(=O)O)C(O)C(O)C6O)C(CO)(CO)C5CC[C@]43C)[C@@H]2C1 (some centres undefined) | 2 | 133*
C[C@H]1CC[C@@H]2[C@@H](C(=O)c3c(O)c([C@]4(O)CC[C@@H](O)[C@H]5O[C@H]54)c[nH]c3=O)[C@@H](C)C=C[C@H]2C1 | 3 | 54*
O=C1Cc2c([nH]c3ccc([N+](=O)[O-])cc23)-c2ccccc2N1 | 10* | 38
CCCc1nc(N)c(C#N)c(-c2ccccc2)c1CC | 1 | 4
COC(=O)CN1C(=S)N(c2ccccc2)C(=O)C1CC(=O)Nc1ccc(F)cc1 (centres undefined) | · | -6
O=C1NC2=C(C(=O)OC2)C(c2ccccc2)N1 (centres undefined) | · | -9
N#CCSc1nc2cc(C(=O)NCc3ccccc3)ccc2c(=O)n1CCc1ccccc1 | 22* | 1
COc1cccc2c1C(=O)c1c(O)c3c(c(O)c1C2=O)C[C@@](O)(C(C)=O)C[C@@H]3O[C@H]1C[C@H](N)[C@H](O)[C@H](C)O1 | 15* | 111*
O=C(Cn1ncc2c3ccccc3n(Cc3ccccc3)c2c1=O)NC1CC1 | -1 | 1
Cc1c(C(=O)Nc2ccccc2Br)oc2ccc(S(=O)(=O)N3CCCC3)cc12 | 60* | -1
O=C(CCS(=O)(=O)c1cccc2nonc12)N1CCCCC1 | · | -5
CCOC(=O)N1CCC(NC(=O)Nc2ccc3c(c2)CCO3)CC1 | · | 1
CC(C)Cc1nn(-c2ccccc2)cc1/C=C1\Cc2ccccc2C1=O | · | 0
CCC(C)[C@H]1C(=O)O[C@H](C(C)C)C(=O)N(C)[C@@H](C(C)C)C(=O)O[C@H](C(C)C)C(=O)N(C)[C@@H](C(C)C)C(=O)O[C@H](CC(C)C)C(=O)N1C (some centres undefined) | 45* | 79*
CCCC(CCC)C(=O)Nc1cc(-c2cn3cccnc3n2)ccc1C | · | 3
COc1ccc2[nH]c3c(=O)n(Cc4ccc(C(=O)NCCc5ccc(C)cc5)cc4)c(=S)[nH]c3c2c1 | 112* | 4
CCC(Sc1nc2cc3c(cc2c(=O)n1Cc1ccco1)OCO3)C(=O)NCc1ccc(C)cc1 (centres undefined) | 15* | 6
C=C(C)C(=O)O[C@H]1C[C@@]2(C)OC(=CC2=O)/C(COC(C)=O)=C\[C@H]2OC(=O)C(=C)C12 (some centres undefined) | 2 | 61*
CCc1ccc2nc(Nc3nc4ccccc4c(=O)[nH]3)nc(C)c2c1 | -4 | 87*
O=c1oc(-c2ccccn2)nc2ccccc12 | -5 | -1
CNC1CCc2cc(OC)c(OC)c(OC)c2-c2ccc(OC)c(=O)cc21 (centres undefined) | 5 | 59*
CC(C)=CCNc1ncnc2nc[nH]c12 | 0 | -4
Cc1ccccc1-c1oncc1-c1nnnn1-c1ccccc1 | 0 | 1
SMILES | A1 inhib | BJeLR viability
C/C=C(/C)C(=O)O[C@H]1CC(C)(C)C[C@H]2C3=CCC4[C@@]5(C)CC[C@H](O[C@@H]6O[C@H](C(=O)O)[C@@H](O[C@@H]7O[C@H](CO)[C@H](O)[C@H](O)[C@H]7O[C@@H]7O[C@H](CO)[C@@H](O)[C@H](O)[C@H]7O)[C@H](O)[C@H]6O[C@@H]6O[C@@H](C)[C@H](O)[C@@H](O)[C@H]6O)C(C)(C)C5CC[C@@]4(C)[C@]3(C)C[C@@H](O)[C@@]12CO (some centres undefined) | -4 | 127*
O=C(Sc1ccccn1)N1c2ccccc2Sc2ccccc21 | 0 | 4
FC(F)(F)c1cc(-c2ccccc2)nc(NCCc2ccccc2)n1 | · | 4
CCOc1ccc(-c2cc(C(=O)N3CCc4ccccc4C3)c3ccccc3n2)cc1 | · | 5
COc1ccc(-n2nc3c(c2NC(=O)/C=C\c2ccc4c(c2)OCO4)CS(=O)(=O)C3)cc1 | 1 | 1
Cc1ccc(Cl)cc1N1CCN(C(=O)c2ccccc2N(Cc2ccccc2)S(C)(=O)=O)CC1 | · | -3
Cc1ccccc1C(=O)Nc1cccc(-c2cn3ccccc3n2)c1 | -1 | 5

Screening results as filed in PubChem.
